Assay outcomes (PubChem)
The list is not random: actives were taken first. Their share in the collection is about 12%.
NS1 function inh – inhibitors of influenza NS1 protein function | actives 0.4% (n = 270,000) | Potency, µM (titrated, usually from 46.1 µM), inactives show top-dose activity, positive = more growth; also: potency is read from the fitted curve at half-maximal effect; actives are rising curves; nearly all actives have a fitted effect of over 50% in size
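Growth recovery, yeast-based: influenza A NS1 expressed in S. cerevisiae causes slow growth, and suppressors are detected by OD600. The parent strain without NS1 is used as positive control.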
SARS PLP yeast – SARS-CoV PLP inhibition in yeast; S. cerevisiae expressing SARS-CoV PLpro, growth rescue; Potency, µM (top dose mostly 32.9 µM), inactives show at the top dose activity, positive = growth rescue, actives largely listed as activators; actives 0.19% (n = 330,000); AID 485353; also: potency is read from the fitted curve at half-maximal effect; 0% is about no effect; nearly all actives have a fitted effect of over 55% in size
Shiga inhibitor – blocks Shiga toxin action in Vero cells | inhibition, % at 38.7 µM | Vero cells, Shiga toxin protein synthesis inhibition reporter | actives 9.2% (n = 290,000); in the data active = inhibition mostly above about 28%, no sharp cut-off; inactive = mostly below about 43%; also: 0% is about no effect
Cycloheximide cs – counter-screen for Shiga toxin inhibitors: cycloheximide protein synthesis inhibition; cell reporter, cycloheximide protein synthesis inhibition counterscreen; max response, %; actives 12% (n = 300,000); AID 2314; in the data active = max response mostly above about 13%, no sharp cut-off; inactive = mostly below about 14%; also: read at 38.3 µM for the half of the compounds with a filed dose; 0% is about no effect
An asterisk follows results filed as active; ? = inconclusive; nt = no result shown; + = active, no number. Unless noted, calls follow the shape of the full dose curve.

SMILES	NS1 function inh	SARS PLP yeast	Shiga inhibitor	Cycloheximide cs
CCOC(=O)C(C)Sc1nc(=O)n2ccccc2n1 (stereo not drawn)	2.7%	1.0%	-1.3	-1.5
C=CCn1c(O)c(N=NC(=S)Nc2ccccc2C)c2cc(S(=O)(=O)N3CCOCC3)ccc21	12.6µM*	-4.3%	10.9	-3.5
O=S(=O)(CCOc1ccccc1)c1nc2ccccc2[nH]1	2.3%	-3.1%	22.7*	18.1*
O=[N+]([O-])c1ccc(Sc2ncc3ccccn23)nc1	-5.6%	-1.5%	17.4	-3.2
CCCCSc1nnc(-c2ccc(OC)cc2)n1C	-8.1%	-17.3%	60.1*	64.6*
CCn1c(=O)cc(SCC(=O)Nc2cccnc2)c2ccccc21	-4.2%	2.6%	-2.8	-1.2
O=C(N/N=C/c1ccc(Cl)cc1)c1sccc1OCc1ccc(F)cc1	2.1%	2.4%	-1.8	26.6*
CC1(C)Cc2nc3sc4c(N5CCCC5)nnnc4c3cc2CO1	-1.0%	-0.4%	20.6	3.6
CC(C)(C)OC(=O)N1C[C@H](O)C[C@H]1C(=O)OCC(=O)c1ccc([N+](=O)[O-])cc1	-3.6%	0.1%	-4.8	11.4
COc1ccc(N=C(C)C2=C(O)c3ccccc3C2=O)cc1	-9.1%	-24.4%	114.7*	58.1*
Cc1onc(-c2ccccc2)c1C(=O)NCCSCc1ccco1	nt	-0.3%	nt	nt
O=C(Cn1cc(C(F)(F)F)ccc1=O)N/N=C/c1cccc(Cl)c1	23.6%	7.8%	3.6	-2.0
Cc1cc(C)c(C)c(S(=O)(=O)NCc2ccc(C(=O)N3CCCCC3)cc2)c1C	-20.2%	-38.1%	39.5	22.0*
COc1ccc(-c2cc(C(=O)N3CCCc4ccccc43)no2)cc1OC	-1.7%	-15.4%	-15.8	18.4
COc1ccc(NCc2n[nH]c(=O)c3ccccc23)cc1	-16.2%	12.0%	19.0	15.1*
Cc1cccc(NC(=S)NC(=O)C2CC2)c1	8.7%	25.2%	35.5*	44.6*
Cc1cc(CNC(=O)C2CCC(=O)N(Cc3ccccc3F)C2)on1 (stereo not drawn)	11.5%	2.4%	23.8	7.0
O=C1OCCN/C1=C\C(=O)c1ccc(Cl)cc1	7.2%	1.1%	-3.1	1.2
CC1(c2ccccc2)NC(=O)N(CC(=O)Nc2cc3c(cc2Br)OCCO3)C1=O (stereo not drawn)	nt	-2.9%	nt	nt
C/C(=N\NC(=O)c1ccc(Br)o1)c1cc2c(cc1NC(=O)CCC(=O)O)OCO2	11.3%	-3.5%	34.4*	18.8*
CC(C(=O)Nc1ccccn1)c1ccccc1 (stereo not drawn)	-0.2%	7.0%	-2.9	-2.5
COc1ccc(-c2cn3cc(Br)cnc3n2)cc1	-2.0%	-0.3%	23.3	24.6*
O=C(CCCCCl)Nc1c2c(nc3ccccc13)CCC2	-13.6%	-0.5%	-4.3	-1.6
O=C(CC(=O)c1cc(Cl)ccc1O)c1ccccc1	-50.9%	-26.2%	74.0*	55.0*
CC(Oc1ccc(S(=O)(=O)N2CCCC2)cc1[N+](=O)[O-])C(=O)NC(C)c1ccccc1 (stereo not drawn)	nt	0.1%	nt	nt
SMILES	NS1 function inh	SARS PLP yeast	Shiga inhibitor	Cycloheximide cs
COc1ccc(NC(=O)N(C)C[C@H]2Oc3c(NC(=O)c4nc5ccccc5s4)cccc3C(=O)N([C@@H](C)CO)C[C@H]2C)cc1	nt	-2.4%	nt	nt
CSc1ccccc1-c1nc(-c2ccncc2)no1	-39.1%	-1.9%	81.9*	56.6*
CCC(CC)CN1C(N(C)C)=NC[C@@H]1CC(C)C	nt	-0.8%	nt	nt
CN(C)c1ccc(-c2nnn(Cc3ccccc3Br)n2)cc1	-7.6%	-3.7%	26.9	17.4*
COc1cccc(CN2CCN(Cc3c(C)nn(C(C)C)c3C)CC2CCO)c1 (stereo not drawn)	5.6%	-0.9%	-12.4	-3.2
CCCN1CCN(C(=O)c2oc3ccccc3c2NC(=O)C2CC2)CC1	7.5%	19.0%	-9.4	-1.6
CN1C(=O)/C(=C\c2ccc(N3CCCCC3)o2)C(=O)NC1=S	10.1%	0.6%	38.5*	27.4*
O=C(OCC(=O)N1CCCC1)c1ccc(OC(F)(F)F)cc1	-3.0%	0.9%	70.3	21.9*
O=c1c(-c2ccc(Br)cc2)coc2c(CN3CCCCC3)c(O)ccc12	5.6%	-0.4%	-4.5	-1.0
CC(C)N1CCc2c(sc(NC(=O)c3ccco3)c2C(N)=O)C1	26.4%	3.4%	38.7	20.7*
CC(C)c1cc(C(=O)Nc2cc(Br)ccc2O)no1	-54.1%	-2.7%	119.7*	35.8*
COC(=O)Cn1c(=NC(=O)c2sc3ccccc3c2Cl)sc2cc(S(N)(=O)=O)ccc21	18.8%	6.4%	-2.0	-0.7
COc1ccc(CCn2c(C)cc(C(=O)CN3C(=O)C(=O)N(Cc4ccco4)C3=O)c2C)cc1	nt	0.2%	nt	nt
CCCC(C)NC(=O)c1sc2nc3n(c(=O)c2c1C)CCC3 (stereo not drawn)	nt	-0.5%	29.1	17.2*
C=CCNC(=S)Nc1cc(Cl)ccc1OC	8.9%	24.2%	-4.6	-0.9
